Screens (PubChem BioAssay)
LMP1 NFkB inh = inhibitors of Epstein-Barr LMP1-induced NF-kappaB reporter | 350,000 tested, 0.69% active | inhibition, % at 12.5 µM | LMP1-induced NF-kappaB luciferase reporter cells, luminescence; in the data active = inhibition above about 41%
TWEAK-Fn14 inh = TWEAK-Fn14 signaling inhibition; TWEAK-stimulated Fn14 reporter cells, luciferase luminescence, 8 h; inhibition, % at 10 µM; AID 1159606; 360,000 tested, 2% active; in the data active = inhibition above about 50%
LGR2 antag = Drosophila LGR2 receptor signaling inhibition | HEK293 LGR2, CRE-luciferase, bursicon-stimulated, 4 h | inhibition, % at 9.99 µM | 380,000 tested, 0.35% active | AID 720647;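 active = drop in luminescence signal, shown as inhibition above about 50% in the replicate tests, limit read from the data, passing the limit was not always enough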;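 note: agonist challenge used bursicon conditioned medium at about half maximal strength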
TRPM1 prom inh = MITF TRPM1 promoter inhibition in SK-MEL-5 cells; SK-MEL-5 TRPM1 promoter luciferase, 24 h; inhibition, % at 12.5 µM; 330,000 tested, 0.83% active; AID 488899;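 active = mean inhibition across replicates of 60% or more, whatever share of single replicates reaches that level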
MITF act = activators of MITF-driven TRPM1 promoter activity in SK-MEL-5 cells; activation, % at 12.5 µM; AID 588334; SK-MEL-5 TRPM1-promoter luciferase, 24 h; % of positive control, neutral wells = 0; 300,000 tested, 0.75% active;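 active = mean activation of at least 80% with every replicate also reaching 80%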
TROY NFkB inh = TROY signaling inhibition. Q293 LMP1-TROYcd NF-kB luciferase reporter, 4 h. inhibition, % at 10 µM. 360,000 tested, 0.98% active. AID 1347056;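 active = compounds whose plate-normalised and pattern-corrected inhibition of the luciferase reporter signal at the single screening dose is 50% or more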
Numbers stand for hits; - = inactive; . = not tested or not shown. Only some compounds are listed: those with a hit (about 3% of all), similar ones and a draw of the others.

SMILES | LMP1 NFkB inh | TWEAK-Fn14 inh | LGR2 antag | TRPM1 prom inh | MITF act | TROY NFkB inh
CN(C)c1ccc(N=Nc2ccc(C(=O)O)cc2)cc1 | - | 98 | - | 66 | - | -
CO[C@@H]1CN(C)C(=O)c2cc(NC(=O)C3CC3)ccc2OC[C@@H](C)NC[C@@H]1C | . | . | - | . | . | .
C[C@@H]1CN([C@H](C)CO)C(=O)c2c(c3ccccc3n2C)-c2ccccc2CO[C@@H]1CN(C)Cc1ccc2c(c1)OCCN2C | . | . | - | . | . | .
C/C(=N\OC(=O)Nc1ccccc1)c1ccc(C)cc1 | - | - | - | - | 101 | -
COc1ccc(-c2coc3cc(OC)cc(O)c3c2=O)cc1 | - | - | . | - | 96 | -
COC(=O)CNC(=O)CN1C(=O)N(c2ccccc2)C(N(O)C(=O)Nc2ccccc2)C1(C)C (stereo not given) | - | 81 | . | - | - | -
C[C@@H]1CCCCO[C@H](CN(C)S(C)(=O)=O)[C@@H](C)CN([C@H](C)CO)C(=O)c2cc(NC(=O)Nc3ccccc3)ccc2O1 | . | . | - | . | . | .
Oc1cccc(NC(=S)Nc2ccc(SC(F)F)cc2)c1 | - | - | - | - | - | -
CCN(CC)c1ccc(C2NC(=O)c3ccccc3N2)cc1 (stereo not given) | 43 | 95 | 88 | - | . | 77
O=C(/C=C/c1cccc([N+](=O)[O-])c1)c1ccco1 | - | - | - | - | - | -
COC(=O)C1=C(C(=O)OC)[C@@H]2N(Cc3ccccc3)c3ccccc3[C@@]23C[C@@H](C(=O)OC)N(C(=O)c2cccs2)C3=N1 | - | 61 | - | - | - | -
O=C(CN(c1ccc(Cl)cc1)S(=O)(=O)c1ccc(Cl)c([N+](=O)[O-])c1)NCCc1ccc(F)cc1 | - | - | - | 70 | - | -
CCOc1ccc(C(=O)Nc2ccccc2-c2ccccc2)cc1Cl | - | - | - | - | - | -
Cc1ccc(O)c(C(=O)c2cnn(C(=O)c3cccc(S(=O)(=O)N(C)C)c3)c2)c1 | - | 63 | - | - | - | -
C/C(=N\Nc1ccc(C(=O)O)cc1)c1ccc2c(c1)Nc1ccccc1S2 | - | - | - | - | 124 | -
C[C@@H]1CN([C@@H](C)CO)C(=O)c2cccc(NC(=O)Nc3ccc(F)cc3)c2O[C@H]1CN(C)Cc1ccc(C(=O)Nc2ccccc2N)cc1 | . | . | - | . | . | .
O=C(NCCCl)Nc1cc([N+](=O)[O-])ccc1Cl | - | - | - | - | - | 61.9
CC(=O)c1cccc2c(O)c(C3=Nc4ccccc4C3=O)[nH]c12 | - | - | . | - | - | 54
COc1ccc(C2=NO[C@@](CC(=O)O)(C(=O)Nc3ccc4c(c3)OCCO4)C2)cc1 | - | - | - | - | - | 55
COc1ccc(C(=O)Nn2c(SCC(=O)c3ccc(Cl)cc3)nc3ccccc3c2=O)cc1 | 48 | 91 | . | - | - | 79
COC(=O)c1cc(NC(=O)CSc2ncn[nH]2)ccc1Cl | - | - | - | - | - | -
C[C@@H]1CCCCO[C@H](CN(C)C(=O)C2CCCCC2)[C@H](C)CN([C@@H](C)CO)C(=O)c2cc(NC(=O)CCCN(C)C)ccc2O1 | . | . | - | . | . | .
C#Cc1cccc(NC(=O)c2ccc(Cl)cc2Cl)c1 | - | - | - | - | 94 | -
CCCN1CCC(NCc2cn(C)nc2-c2ccc(Oc3ccccc3)cc2)CC1 | - | - | - | 86 | - | -
C[C@@H]1CN([C@@H](C)CO)C(=O)Cc2cc(NC(=O)C3CCCCC3)ccc2O[C@H]1CN(C)S(C)(=O)=O | . | . | - | . | . | .
SMILES | LMP1 NFkB inh | TWEAK-Fn14 inh | LGR2 antag | TRPM1 prom inh | MITF act | TROY NFkB inh
CC=Cc1ccc2n(c1=O)C[C@@H]1[C@@H](CO)[C@H](C(=O)NCCC)[C@H]2N1S(=O)(=O)c1cn(C)cn1 (mixture of isomers) | . | . | - | . | . | .
Cn1c(SC2=CS(=O)(=O)c3ccccc32)nc2ccccc21 | - | 87.7 | . | 65.1 | - | 55.9
O=C(Nc1nc(-c2cc3ccccc3o2)cs1)c1ccc(S(=O)(=O)N2CCCC2)cc1 | - | 83 | - | - | - | -
CCOC(=O)c1cnc2ccc(OCC)cc2c1NCc1ccccc1OC | - | 72 | - | - | - | 54
C[C@@H]1CN([C@@H](C)CO)C(=O)c2cc(NC(=O)CCC(F)(F)F)ccc2O[C@@H]1CN(C)CC1CC1 | . | . | - | . | . | .
C[C@H]1CN([C@@H](C)CO)C(=O)c2cccc(NS(=O)(=O)c3ccc(F)cc3)c2O[C@H]1CN(C)Cc1ccccc1 | . | . | - | . | . | .
Cn1c(=O)c2c(nc(NCc3ccco3)n2C/C=C/c2ccccc2)n(C)c1=O | 42 | 55 | . | - | - | -
O=C(NC1CCCCC1)C(c1cccnc1)N(C(=O)CCl)c1cccc(Cl)c1 (stereo not given) | - | - | - | 83 | - | -
C[C@H](CO)N1C[C@H](C)[C@H](CN(C)CC2CC2)Oc2c(NC(=O)c3ccc(-c4nccs4)cc3)cccc2C1=O | . | . | - | . | . | .
O=S(=O)(c1ccc(Cl)cc1)N1CCSC1c1ccco1 (stereo not given) | - | - | . | - | . | 67
CN(C)c1ccc(C=C2C=C(c3ccccc3)OC2=O)cc1 | - | - | - | . | . | -
CN=c1scc(C)n1/N=C/c1ccc2c(c1)OCO2 | - | 53 | . | - | - | -
CCN(CC)CC(=O)Nc1ccc(-c2nc3cc(NC(=O)CN(CC)CC)ccc3o2)cc1 | - | - | . | - | - | -
COc1ccc(C(=O)Nc2ccc(OCc3ccccc3)cc2)cc1[N+](=O)[O-] | - | - | . | - | . | -
COc1ccc(C2c3[nH]c4ccccc4c3CCN2Cc2cccn2-c2ncccn2)cc1C (stereo not given) | - | 56.3 | - | - | - | 71.2
CC(=O)N(C)C[C@H]1Oc2ncc(-c3ccc(C(=O)N(C)C)cc3)cc2C(=O)N([C@@H](C)CO)C[C@@H]1C | . | . | - | . | . | .
CCCC(=O)Nc1ccc2c(c1)C(=O)N(C)C[C@@H](OC)[C@@H](C)CN(Cc1ccc(-c3ccccn3)cc1)[C@H](C)CO2 | . | . | - | . | . | .
C/C=C/c1cnc2c(c1)C(=O)N([C@@H](C)CO)C[C@@H](C)[C@@H](CN(C)C(=O)C1CC1)O2 | . | . | - | . | . | .
Cc1cc(N/C=C/C(=O)c2ccc(Br)cc2)no1 | - | - | - | - | 105 | -
CCOc1ccc(OCc2cccc(C(=O)N3CCOCC3)c2)cc1 | 84 | - | . | - | - | -
O=C(Nc1ccc(-c2nc3cccnc3s2)cc1)c1ccco1 | - | 58 | - | . | . | -
CC(C)c1ccc(CNc2ncc(Br)cn2)cc1 | - | - | - | - | 96 | -
CCN(CC)c1ccc(/C=N/NC(=O)c2nnn(-c3nonc3N)c2C(C)C)c(O)c1 | 63.5 | - | - | 68.2 | - | -
Cc1cccc(-n2c(-c3csc(C)c3C)n[nH]c2=S)c1 | - | 92 | - | - | - | -
CCN(CC)c1ccc(/C=C2\C(=O)N(c3nnc(C)c(=O)[nH]3)N=C2C)cc1 | - | 75 | - | - | - | -
COC(=O)CCn1nnc(-c2cccs2)n1 | - | - | . | - | . | -
CCn1c(C)c(C2=CCN(S(=O)(=O)c3ccccc3)CC2)c2ccccc21 | - | - | - | - | - | -
CCCC(=O)N1CCC2(CC1)CN(S(C)(=O)=O)[C@H](CO)c1c2c2ccc(OC)cc2n1C | . | . | - | . | . | .
